In PubChem BioAssay AID1159580 (chemical genetic matrix, 2015):
Values joined by “and” are separate entries in the source; they are usually repeats but may differ in a detail not shown here. Equal entries are not always repeated. Hit rate of the full screen: of about 5,500 compounds, about 2,000 (36%) were called active. Roughly 18% stayed inconclusive and do not appear here. Cut-off read from the data, not from the text of the source: active = normalized growth mostly below about 0.91 (no sharp cut-off); inconclusive = no clear call, values can overlap the other calls; inactive = mostly above about 0.92. Some of the results follow.

Test: chemical genetic growth profiling, strain panel (AID 1159580);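 note: tested at 20 µM; growth read once vehicle control cultures reached saturation at 30 °C; 1 = growth at the plate median or of vehicle wells; lower values mean less growth of the strain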
Conditions: S. cerevisiae deletion strains, growth OD

Measured: normalized growth

NCCc1c[nH]c2ccccc12
inactive: locus YAL013W, strain DEP1, active compounds read low 0.983 and 0.988 | locus YAL021C, strain ccr4, active compounds read low 0.967 | locus YAL026C, strain drs2, active compounds read low 0.96 | locus YAL030W, strain snc1, active compounds read low 0.969 | locus YAL040C, strain CLN3, active compounds read low 1.08 | locus YBL061C, strain skt5, active compounds read low 0.959 | locus YBR009C, strain hhf1, active compounds read low 0.988 | locus YBR021W, strain FUR4, active compounds read low 1.01 | locus YBR023C, strain chs3, active compounds read low 0.945 | locus YBR171W, strain sec66, active compounds read low 0.955 | locus YBR229C, strain ROT2, active compounds read low 0.954 | locus YBR231C, strain swc5, active compounds read low 0.962 | locus YBR279W, strain paf1, active compounds read low 0.942 | locus YCL011C, strain gbp2, active compounds read low 0.945 | locus YCL016C, strain dcc1, active compounds read low 0.98 | locus YCL029C, strain bik1, active compounds read low 0.994 | locus YCL061C, strain MRC1 (second series), active compounds read low 0.998 | locus YCL061C, strain MRC1, active compounds read low 0.967 | locus YCL069W, strain vba3, active compounds read low 0.973 | locus YCR088W, strain abp1, active compounds read low 0.967 | locus YDL005C, strain med2, active compounds read low 0.974 | locus YDL035C, strain GPR1, active compounds read low 0.977 | locus YDL040C, strain nat1, active compounds read low 0.96 | locus YDL074C, strain BRE1, active compounds read low 1 | locus YDL101C, strain DUN1, active compounds read low 0.987 | locus YDL134C, strain PPH21, active compounds read low 0.964 | locus YDL185W, strain tfp1, active compounds read low 0.988 | locus YDL192W, strain arf1, active compounds read low 0.985 | locus YDR001C, strain nth1, active compounds read low 0.954 | locus YDR069C, strain doa4, active compounds read low 0.913 | locus YDR101C, strain arx1, active compounds read low 1.01 | locus YDR137W, strain rgp1, active compounds read low 0.934 | locus YDR150W, strain NUM1, active compounds read low 0.967 | locus YDR159W, strain sac3, active compounds read low 0.925 | locus YDR162C, strain NBP2, active compounds read low 0.954 | locus YDR195W, strain ref2 0.926 | locus YDR297W, strain sur2, active compounds read low 0.967 | locus YDR318W, strain mcm21, active compounds read low 0.999 | locus YDR334W, strain swr1, active compounds read low 0.94 | locus YDR335W, strain msn5, active compounds read low 0.961 | locus YDR363W, strain ESC2, active compounds read low 0.975 | locus YDR388W, active compounds read low 0.997 | locus YDR392W, strain spt3, active compounds read low 1.01 | locus YDR502C, strain sam2, active compounds read low 0.993 | locus YEL003W, strain gim4, active compounds read low 0.978 | locus YEL037C, strain rad23, active compounds read low 0.958 | locus YEL061C, strain CIN8 (second series), active compounds read low 0.957 | locus YEL061C, strain CIN8, active compounds read low 0.98 | locus YER002W, strain NOP16, active compounds read low 0.99 | locus YER015W, strain faa2, active compounds read low 0.975 | locus YER016W, strain bim1, active compounds read low 0.964 | locus YER110C, active compounds read low 0.967 | locus YER111C, strain swi4, active compounds read low 0.973 | locus YER155C, strain BEM2 (second series), active compounds read low 0.923 | locus YER155C, strain BEM2, active compounds read low 0.998 | locus YER167W, strain BCK2, active compounds read low 0.982 | locus YFR010W, strain ubp6, active compounds read low 0.951 | locus YGL078C, strain dbp3, active compounds read low 0.98 | locus YGL086W, strain mad1, active compounds read low 0.966 | locus YGL167C, strain pmr1, active compounds read low 0.939 | locus YGL173C, strain kem1, active compounds read low 0.992 | locus YGL227W, strain vid30, active compounds read low 0.937 | locus YGL240W, strain doc1, active compounds read low 0.964 | locus YGL248W, strain PDE1, active compounds read low 0.983 | locus YGL253W, strain hxk2, active compounds read low 0.952 | locus YGR078C, strain PAC10, active compounds read low 1.01 and 0.994 | locus YGR135W, strain pre9, active compounds read low 0.989 | locus YGR229C, strain SMI1, active compounds read low 1.01 | locus YGR252W, strain gcn5, active compounds read low 0.911 | locus YHR013C, strain ard1, active compounds read low 0.949 | locus YHR027C, strain rpn1, active compounds read low 0.962 | locus YHR030C, strain SLT2, active compounds read low 0.987 and 0.959 | locus YHR079C, strain IRE1 (second series), active compounds read low 0.998 | locus YHR079C, strain IRE1, active compounds read low 0.957 | locus YHR094C, strain hxt1, active compounds read low 0.994 | locus YHR129C, strain ARP1, active compounds read low 1 | locus YHR142W, strain chs7, active compounds read low 0.965 | locus YHR200W, strain rpn10, active compounds read low 1 | locus YIL066C, strain RNR3, active compounds read low 0.985 | locus YIL073C, strain SPO22, active compounds read low 0.959 | locus YIL125W, strain kgd1, active compounds read low 0.983 | locus YIR030C, strain dcg1, active compounds read low 0.981 | locus YJL092W, strain hpr5, active compounds read low 0.963 | locus YJL095W, strain BCK1 (second series), active compounds read low 0.96 | locus YJL095W, strain BCK1, active compounds read low 1.03 and 0.994 | locus YJL115W, strain asf1, active compounds read low 0.961 | locus YJL129C, strain trk1, active compounds read low 0.963 | locus YJL134W, strain LCB3, active compounds read low 0.984 | locus YJL154C, strain vps35, active compounds read low 0.948 | locus YJL164C, strain tpk1, active compounds read low 0.989 | locus YJL166W, strain qcr8, active compounds read low 0.938 | locus YJL168C, strain set2, active compounds read low 1 | locus YJL187C, strain SWE1 (second series), active compounds read low 1 | locus YJL187C, strain SWE1, active compounds read low 0.967 | locus YJR043C, strain POL32, active compounds read low 1.02 | locus YJR066W, strain TOR1, active compounds read low 0.926
